Among the data in the antibiotic and cytotoxicity screens of Wong et al. (2023) are cytotoxicity call values, retold here.

Among all 39,000 compounds or so, about 1,500 (3.8%) were called active. Many of the other results were omitted from the sample, so actives are more common in it than they were.

In the test the test system is HSkMC (human skeletal muscle cells). Nature of the test: cytotoxicity call (relative viability < 0.9). Conditions: 10 µM.
For `C[C@H](CO)N1C[C@H](C)[C@H](CN(C)C(=O)Cc2ccccn2)Oc2cc(-c3cccc(C(=O)N(C)C)c3)ccc2S1(=O)=O`, the cytotoxicity call is “inactive”.
Next, `CCCCc1oc2ccc(NS(C)(=O)=O)cc2c1C(=O)c1ccc(OCCCN(CCCC)CCCC)cc1`: “active”; `COc1ccc(NC(=O)Nc2ccc3c(c2)C(=O)N([C@H](C)CO)C[C@@H](C)[C@@H](CN(C)Cc2ccc(C(F)(F)F)cc2)OCCCC[C@H](C)O3)cc1`: “inactive”; `COc1ccc(CN(C)C[C@@H]2OCCCC[C@@H](C)Oc3ccc(NC(=O)NC(C)C)cc3C(=O)N([C@H](C)CO)C[C@H]2C)cc1`: “inactive”.
The entry for `COc1ccc(S(=O)(=O)Nc2ccc3c(c2)C(=O)N([C@@H](C)CO)C[C@H](C)[C@H](CN(C)Cc2ccncc2)O3)cc1` is “inactive”; for `Fc1ccc(Nc2ncnc3sc(-c4ccccc4)cc23)cc1` it is “active”; for `C[C@H](CO)N1C[C@H](C)[C@H](CN(C)Cc2ccc(Cl)c(Cl)c2)Oc2ccc(NC(=O)Cc3ccccc3)cc2C1=O` it is “inactive”.
The entry for `C[C@@H]1CCCCO[C@@H](CN(C)S(=O)(=O)c2cccs2)[C@@H](C)CN([C@@H](C)CO)C(=O)c2cc(NC(=O)Nc3cccc4ccccc34)ccc2O1` is “inactive”; for `C[C@@H]1CCCCO[C@@H](CN(C)C(=O)CCC(F)(F)F)[C@H](C)CN([C@@H](C)CO)C(=O)c2cc(NS(=O)(=O)c3cccs3)ccc2O1` it is “inactive”; for `O=C(O)c1cc(F)c2nc(N3[C@@H]4CC[C@H]3C[C@@H](OCc3c(-c5ccccc5OC(F)(F)F)noc3C3CC3)C4)sc2c1` it is “inactive”.
Turning to `C[C@H](CO)N1C[C@H](C)[C@@H](CN(C)S(=O)(=O)c2cn(C)cn2)Oc2c(NC(=O)CCC(F)(F)F)cccc2C1=O`, the cytotoxicity call was “inactive”.
For the compound `C[C@H]1CN([C@@H](C)CO)C(=O)Cc2cc(NC(=O)Cc3ccccc3)ccc2O[C@@H]1CN(C)S(=O)(=O)c1ccc(F)cc1`, the cytotoxicity call was “inactive”.
As for `C[C@H](CO)N1C[C@H](C)[C@H](CN(C)S(=O)(=O)c2cccc(F)c2)Oc2cc(Br)ccc2S1(=O)=O`, the cytotoxicity call was “inactive”.
The entry for `Cc1c(-c2ccc(C(N)=O)c3[nH]c4cc(C(C)(C)O)ccc4c23)cccc1-n1cnc2ccccc2c1=O` is “active”.
The entry for `CC(=O)NCCn1cccc1` is “inactive”; for `C#CC1(O)CCC2C3CCC4=CCCCC4C3C(=C)CC21CC` (centres undefined) it is “inactive”; for `Cc1ccc(S(=O)(=O)Nc2ccc3c(c2)CC(=O)N([C@@H](C)CO)C[C@@H](C)[C@H](CN(C)C(=O)NC(C)C)O3)cc1` it is “inactive”.
